About 11,000 (3.5%) of roughly 310,000 compounds were called active. Not shown: some 8% with an inconclusive outcome. The sample holds actives, similar compounds and a random draw of the others, so the mix is not that of the screen. Values without a mark were called inactive. Calls follow the shape of the dose curve; as a rule, active = well fitted inhibition curve with a large enough effect; inconclusive = small, poorly fitted or top-dose-only effect, or effect the other way; inactive = flat fitted curve, though single readings scatter.
Assay: VP16 counterscreen qHTS for inhibitors of ROR gamma transcriptional activity;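 also: Gal4-VP16 expression switched on by copper sulfate through the metallothionein promoter; nearly all actives have a fitted effect of over 50% in size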
Settings: Drosophila S2 Gal4-VP16 UAS-luciferase, luminescence, 20 h; series mostly up to 53.6 µM; activity, negative = inhibition: at the top concentration
% is scaled to controls: 0 for no effect and ±100 for the full control effect; potency is read from the fitted curve at half-maximal effect.

Row | Compound | activity, negative = inhibition [%] | Potency
1 | CCCCCCn1cc(C(=O)O)c(=O)c2cc(F)c(N3CCCCC3)cc21 | -9.72 | 
2 | CCCCN(C)CCCNC(=O)c1cc(-c2cccs2)nc2ccccc12 | -4.43 | 
3 | CCOC(=O)c1ccc(NC(=O)Cn2cnc3cc(C)c(C)cc32)cc1 |  | 7.08 µM (active)
4 | O=C(CNC(=O)OCc1ccccc1)NC1CCCCNC1=O (stereo unspecified) | -9.12 | 
5 | Cc1cccc(C(=O)NNC(=O)c2cccc([N+](=O)[O-])c2)c1 | -2.22 | 
6 | Cc1ccccc1N1CC(C(=O)Nc2nnc(SCCC3OCCO3)s2)CC1=O (stereo unspecified) | -0.0441 | 
7 | CCCn1c(C(Cc2ccccc2)NC(=O)COC)nc2ccccc21 (stereo unspecified) | 1.52 | 
8 | Cc1cc(C)cc(N(CC(=O)NC2CCCC2)C(=O)CCC(=O)Nc2cc(C)on2)c1 | -10.9 | 
9 | c1ccc2[nH]c(-c3nc4ccccc4[nH]3)nc2c1 |  | 10 µM (active)
10 | CCN(CC)C(=O)COc1coc(CN2CCN(Cc3ccccc3)CC2)cc1=O | 2.76 | 
11 | C/[N+]([O-])=C\c1ccc([N+](=O)[O-])o1 | 2.41 | 
12 | Cc1ccc(NS(=O)(=O)c2ccc3c(c2)oc(=O)n3C)c(C)c1 | 8.38 | 
13 | Cc1cccc(NC(=O)c2sc3nc(N4CCOCC4)c4c(c3c2N)CCCC4)c1 | -11 | 
14 | COc1ccc(C(=O)NC2CCN(C(=S)NCCc3ccccc3)CC2)cc1 | 6 | 
15 | Cc1c(CN2CC[C@@H](N3CCN(c4ccccn4)CC3)[C@H](O)C2)[nH]c2ccc(F)cc12 | -0.0686 | 
16 | O=c1c2ccccc2nc2n1C(CSc1ccc(F)cc1)CN2 (stereo unspecified) | -0.667 | 
17 | O=C(O)C[C@@H]1NC(=O)[C@H](Cc2ccccc2)NC1=O | -0.0827 | 
18 | CCc1ccccc1NC(=O)c1ccc2snnc2c1 | 1.19 | 
19 | COc1ccc(C)cc1NC(=O)C(OC(=O)c1cccc(S(=O)(=O)N(C)c2ccccc2)c1)c1ccccc1 (stereo unspecified) | 3.82 | 
20 | O=C(Nc1ccc(C(=O)N2CCCCC2)cc1)c1cccc([N+](=O)[O-])c1 | 19.8 | 
21 | Cc1cc2nc(-c3ccc(NC(=O)c4cccnc4)cc3)oc2cc1C | 0.702 | 
22 | CC(C)CNC(=O)C(=O)NCc1ccccc1 | -16.5 | 

Row | Compound | activity, negative = inhibition [%] | Potency
23 | COc1ccc(-n2cc(-c3ccccc3)c3c(=S)nc[nH]c32)cc1 |  | 1.12 µM (active)
24 | O=C(NCCN1CCCC(O)C1)c1cc(COc2c(F)cccc2F)on1 (stereo unspecified) | 1.48 | 
25 | CCc1ccc(NC(=O)N2CCN(c3ccccc3)CC2)cc1 | 24.1 | 
26 | CCOC(=O)c1ccccc1NS(=O)(=O)c1c(C)nc2sccn2c1=O | -4.73 | 
27 | CC(=O)N1c2ccc(S(=O)(=O)NCCC(=O)N(C)C3CCCCC3)cc2CC1C (stereo unspecified) | 1.26 | 
28 | COc1ccc(N(Cc2ccc(N(C)C)cc2)C(=O)c2ccc(S(C)(=O)=O)cc2)cc1 | 3.23 | 
29 | Cc1cccc(NC(=S)NCc2ccc3[nH]c4c(c3c2)CCCC4)c1 |  | 7.08 µM (active)
30 | Cc1c(NC(=O)/C=C/C(=O)O)cccc1[N+](=O)[O-] | -4.39 | 
31 | O=C(NCCCO)c1cc2c([nH]c3ccccc32)c(-c2ccc(F)cc2)n1 | -2.48 | 
32 | Cc1nn(C(C)C(=O)NCCC2=CCCCC2)c(=O)c2nn(-c3ccccc3)c(C)c12 (stereo unspecified) | 8.83 | 
33 | CN(C)CCNC(=O)c1[nH]nc2c1CCc1ccccc1-2 | 25.4 | 
34 | C=CCCN(C(Cc1ccccc1)C(=O)OC)S(=O)(=O)c1cc(Br)ccc1Br (stereo unspecified) | -1.68 | 
35 | COc1ccc(CC(=O)N/N=C/c2cc([N+](=O)[O-])cc(Br)c2O)cc1 |  | 3.16 µM (active)
36 | Clc1ccccc1-c1cc(NCCN2CCOCC2)ncn1 | -0.277 | 
37 | O=C(CSc1nc2ccccc2s1)Nc1ccc(C(=O)O)cc1 | -0.471 | 
38 | COc1cc(NC(=O)Nc2ccc(C)cc2)cc([N+](=O)[O-])c1 | -24.4 | 
39 | CCc1ccc(/C=C2\SC(N3CCOCC3)=NC2=O)cc1 | -8.68 | 
40 | CCOc1ccc(NC(=O)c2nc(SCC)ncc2Cl)cc1 | -3.47 | 
41 | O=C(Nc1nnc(-c2ccccc2)o1)c1cc(-c2cccs2)nc2ccccc12 |  | 1 µM (active)
42 | Cc1ccc(NC(=O)c2cc3ccccc3o2)cc1 | 7.14 | 
43 | CC(=O)c1c(-c2ccccc2)c2ccccc2[nH]c1=O | -12.5 | 
44 | C=CCN1C(=O)C(Cc2cccc(Cl)c2)S/C1=N/N=C/c1ccco1 (stereo unspecified) | -2.5 | 

Row | Compound | activity, negative = inhibition [%] | Potency
45 | CSC(=S)N/N=C/c1c[nH]c2ccccc12 |  | 0.891 µM (active)
46 | COc1ccc(CNC(=O)CN(C(=O)c2csnn2)c2cnc3ccccc3c2)cc1 | -5.34 | 
47 | CN(c1ccccc1)S(=O)(=O)c1ccc(Cl)c(C(=O)NCCc2c[nH]c3ccccc23)c1 | -1.77 | 
48 | O=C(O)C1CC=CCC1C(=O)Nc1ccccc1C(=O)N1CCN(c2ccccc2)CC1 (stereo unspecified) | 13.5 | 
49 | Cc1ccc(S(=O)(=O)NC2CCCCCC2)cc1C(N)=O | -7.37 | 
50 | CCN1C(=S)N[C@@H](CCc2ccccc2)[C@H](C(=O)OC)[C@H]1C | -15.7 | 
51 | NC(=O)c1cc2ccccc2o/c1=N/NC(=O)c1cccc(F)c1 | -20.1 | 
52 | CCOC(=O)C1CCN(C(=O)C2CCCN(S(=O)(=O)c3ccc(OC)c(Cl)c3)C2)CC1 (stereo unspecified) | -22.2 | 
53 | O=C(NCCc1ccccc1)c1ccc2c(c1)N(Cc1ccccc1)CCS2 | -10 | 
54 | Cc1ccccc1-n1cc(CNC(=O)C2CCC(=O)N(C3CC3)C2)cn1 (stereo unspecified) | -2.71 | 
55 | Cc1ccc(/C=N\n2c(-c3ccccc3)n[nH]c2=S)s1 |  | 8.91 µM (active)
56 | CCCCNC(=O)c1ccc(-n2c(=S)[nH]c3ccccc3c2=O)cc1 | 14.8 | 
57 | COc1ccc(C(=O)Nc2ccccc2C(=O)N/N=C/c2ccccc2OC)cc1 |  | 12.6 µM (active)
58 | Clc1ccc(-c2cc(-c3ccccn3)on2)c(Cl)c1 |  | 7.08 µM (active)
59 | O=C(Cc1ccccc1)NC(=S)Nc1ccc(N2CCCCC2)cc1 |  | 3.55 µM (active)
60 | O=C(C1CCCN(S(=O)(=O)c2ccc([N+](=O)[O-])cc2)C1)N1CCCCC1 (stereo unspecified) | -5.57 | 
61 | CCC1(C)Cc2c(sc3nc(SC)[nH]c(=O)c23)CO1 (stereo unspecified) | -14 | 
62 | CC(C)(C)C1CCC(=NNC(=O)c2ccc(Br)o2)CC1 (stereo unspecified) | 22.2 | 
63 | COc1ccccc1NC(=S)N1CCN(C(c2ccccc2)c2ccccc2)CC1 |  | 20 µM (active)
64 | COc1cc(/C=N/Nc2nc3ccccc3s2)ccc1O | -5.9 | 
65 | COc1cccc(/C=C2\C=C(c3ccc(C)cc3)OC2=O)c1OC(C)=O | -6.1 | 
66 | Cc1n[nH]c(=O)n1-c1ccc(Oc2ccccc2)cc1 |  | 0.891 µM (active)

Row | Compound | activity, negative = inhibition [%] | Potency
67 | COC(=O)CSc1nnc(NC(=O)CCc2ccccc2)s1 | -9.32 | 
68 | Cc1ccc(OCc2nc3ccccc3n2C)cc1 | -21.6 | 
69 | CN(Cc1ccccc1)C(=O)CCc1ccccc1 | -2.33 | 
70 | O=C(Nc1ccn(Cc2ccccc2)n1)c1cccc(F)c1 | -24.1 | 
71 | COc1ccc(C(=O)O/N=C(\N)Cc2ccc(Cl)cc2Cl)cc1OC |  | 7.08 µM (active)
72 | Brc1ccc2nc(N3CCCC3)sc2c1 | -10.3 | 
73 | Cc1nc2ccccc2c(=O)n1Cc1ccc([N+](=O)[O-])cc1 | -12.2 | 
74 | COc1ccc(OCC(O)CNCCNc2nccc(C(F)(F)F)n2)cc1 (stereo unspecified) | -3.87 | 
75 | CCCN1CNC(=S)N(CCc2ccccc2)C1 |  | 3.16 µM (active)
76 | O=C(Nc1ccccc1)N1CCN(Cc2ccccc2)CC1 | 5.98 | 
77 | Cn1cc(/C=C/c2nc3ccccc3c(=O)n2-c2cccc([N+](=O)[O-])c2)c2ccccc21 | -2.78 | 
78 | C=CCn1c(-c2ccc3[nH]c(C)c(C)c3c2)n[nH]c1=S |  | 12.6 µM (active)
79 | O=C(O)c1ccc(/C=N/Nc2nc(N3CCCCC3)nc(N3CCCCC3)n2)cc1 | -5.92 | 
80 | CCCC(=O)Nc1cccc(NC(=S)NC(=O)C(C)Oc2ccc(Cl)cc2Cl)c1 (stereo unspecified) |  | 2.82 µM (active)
81 | COCCN(CCOC)S(=O)(=O)c1ccc(/C(O)=C(\C#N)c2nc3ccccc3[nH]2)cc1 | 25.6 | 
82 | Cc1cc(O)c(C(=O)/C=C/c2c(F)c(F)c(F)c(F)c2F)c(=O)o1 | -1.97 | 
83 | COc1ccc(-c2nc3ccccc3c(=O)n2CCc2ccc(O)cc2)cc1 | 4.13 | 
84 | O=C(Nc1nnc(-c2ccco2)o1)c1ccc(S(=O)(=O)N2CCOCC2)cc1 |  | 5.62 µM (active)
85 | Cc1ccc(C(=O)CNc2ccc(F)cc2)cc1 | -10.8 | 
86 | COc1ccc(NC(=O)CCCN2C(=O)C(c3ccccc3)Oc3cccnc32)cc1 (stereo unspecified) | 0.496 | 
87 | COc1ccc(-n2c(C)csc2=S)cc1 | 2.5 | 
88 | CCCCC(=O)NCc1ccc(F)cc1 | -3.24 | 

Row | Compound | activity, negative = inhibition [%] | Potency
89 | CCC(NC(=O)c1cc(COc2ccc(F)c(F)c2)on1)c1ccncc1 (stereo unspecified) | -21 | 
90 | COC(=O)CN1C(=O)[C@H]2[C@@H](/C=C/c3ccccc3)N3C(=O)CN(CC4CC4)C(=O)[C@@]3(Cc3ccccc3)[C@H]2C1=O | 3.02 | 
91 | Cc1cc(=O)n2nc(N3CCC(C(=O)Nc4c(F)c(F)c(F)c(F)c4F)CC3)sc2n1 | -2.93 | 
92 | COc1ccc(/C=N/NC(=O)c2ccccc2)cc1OS(=O)(=O)c1ccccc1 | -25.7 | 
93 | CCN(CC(=O)NC(=O)NCc1ccccc1)Cc1nc2ccccc2c(=O)[nH]1 |  | 2.24 µM (active)
94 | COC(=O)c1ccc(CN2CCCC(C(=O)Nc3cccc(-n4cnnn4)c3)C2)cc1 (stereo unspecified) | -0.887 | 
95 | O=C(NNC(=S)NCc1ccccc1)c1ccc(OC(F)F)cc1 | -14.5 | 
96 | CCOC(=O)CSc1nc2sc3c(c2c(=O)[nH]1)CC(C)(C)OC3 | -4.44 | 
97 | O=C(CCl)NNc1nc(-c2ccccc2)c2cc(Cl)ccc2n1 |  | 17.8 µM (active)
98 | Cc1cccc(N=Nc2c(C)[nH]n(-c3ccccc3)c2=O)c1 | -25.6 | 
99 | Cn1sc(NC(=O)c2ccccc2)nc1=O | 1.42 | 
100 | CCOC(=O)/C(=C\c1ccc([N+](=O)[O-])cc1)C(=O)c1cc(C(C)=O)c(Nc2ccccc2)s1 |  | 5.62 µM (active)
101 | Cc1ccccc1CN1CCNC(=O)C1CC(=O)NCCC1=CCCCC1 (stereo unspecified) | 1.67 | 
102 | COc1cc(NC(=O)CN2C(=O)NC(C)(c3ccc(OC(F)F)cc3)C2=O)cc(OC)c1OC (stereo unspecified) | 0.174 | 
103 | COc1ccccc1N1CCN(C(=O)c2cc(=O)c3cc(C)ccc3o2)CC1 | -0.286 | 
104 | Cc1ccc(C(=O)NCCN2CCOCC2)cc1C | 2.14 | 
105 | CCCn1c(=S)[nH]c2ccc(C(F)(F)F)cc21 | 1.78 | 
106 | Cn1cc(S(=O)(=O)Nc2ccc(Cl)cc2Cl)c(=O)n(C)c1=O | -9.29 | 
